The nature of experiment [1]: NCI Yeast Anticancer Drug Screen. Data for the rad50 strain (AID 155).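 Also: 0% = growth of vehicle-only cultures of the same strain.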 To be noted: S. cerevisiae rad50 strain growth inhibition, hits give high values. In outline:
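Readout: growth inhibition relative to vehicle-treated cultures. Compound exposure was carried out in a genetically defined yeast strain deficient in DNA damage repair.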

A short description of experiment [2]: NCI Yeast Anticancer Drug Screen. Data for the mec2-1 strain (AID 157). To be noted: S. cerevisiae mec2-1 strain, hits give high values. In outline:
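Mutant yeast (mec2-1) grown with compound; growth inhibition relative to vehicle control reported.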

Experiment [3] is described as follows: NCI Yeast Anticancer Drug Screen. Data for the sgs1 mgt1 strain (AID 161).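 Also: 0% = growth of cultures given vehicle only.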 To be noted: S. cerevisiae sgs1 mgt1 strain, hits give high values. In a few lines: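 Growth of a repair-deficient yeast mutant was monitored after compound treatment and expressed as inhibition relative to vehicle-treated cultures.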
Experiment [4] is described as follows: NCI Yeast Anticancer Drug Screen. Data for the cln2 rad14 strain (AID 165).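 Also: 0% = growth equal to vehicle treated cultures.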 To be noted: S. cerevisiae cln2 rad14 strain, hits give high values. In a few lines: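 Readout is yeast growth inhibition versus vehicle-treated controls, using a strain with cln2 and rad14 alterations exposed to compound.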
Experiment [5] can be described thus: NCI Yeast Anticancer Drug Screen. Data for the bub3 strain (AID 167). To be noted: S. cerevisiae bub3 mutant strain, hits give high values. In outline: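 Readout: yeast growth inhibition, expressed relative to vehicle-only wells. The test organism is a mutant strain from a panel with lesions in DNA repair or checkpoint genes.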
The nature of experiment [6]: NCI Yeast Anticancer Drug Screen. Data for the mlh1 rad18 strain (AID 175). To be noted: S. cerevisiae mlh1 rad18 strain growth inhibition, hits give high values. In outline: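 Genetically defined yeast (DNA repair-deficient) exposed to compounds; growth inhibition determined relative to vehicle.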
The mark [7] stands for this setting: at 5.0 µM (retest, dose inferred, filed as 0.5).
[8] abbreviates: at 50.0 µM (retest, dose inferred, filed as 5.0).

Compounds without any hit were thinned out: in the full panel of roughly 79,000, 15% have a hit. A number with no mark means an inactive call. Active and inactive are the calls of the source. Rule as the data show it: active = growth inhibition above about 70%; inactive = the rest.

Turning to `Cc1ccc(-c2c3nc(c(-c4ccc(C)cc4)c4ccc([nH]4)c(-c4ccc(C)cc4)c4nc(c(-c5ccncc5)c5ccc2[nH]5)C=C4)C=C3)cc1.Cc1ccc(-c2c3nc(c(-c4ccc(C)cc4)c4ccc([nH]4)c(-c4ccc(C)cc4)c4nc(c(-c5ccncc5)c5ccc2[nH]5)C=C4)C=C3)cc1.O=S(=O)([O-])C(F)(F)F.[Pt+2].c1ccc([PH+](CCC[PH+](c2ccccc2)c2ccccc2)c2ccccc2)cc1`, the growth inhibition was 19% in experiment [1] (setting [7]); 62% in experiment [1] (setting [8]); 48.8% in experiment [1] (at 50.0 µM); 13% in experiment [2] (setting [7]); 42% in experiment [2] (setting [8]); 36.8% in experiment [2] (at 50.0 µM). In addition, the growth inhibition in experiment [3] (setting [7]) is 13%; in experiment [3] (setting [8]), 71% (active); in experiment [3] (at 50.0 µM), 50.4%; in experiment [4] (setting [7]) it was 3%; in experiment [4] (setting [8]), 45%; in experiment [4] (at 50.0 µM) it was -44.6%. In addition, the growth inhibition in experiment [5] (setting [7]) was 10%; in experiment [5] (setting [8]) it was 63%; in experiment [5] (at 50.0 µM) it was 38.8%; in experiment [6] (setting [7]), 14%; in experiment [6] (setting [8]), 60%; in experiment [6] (at 50.0 µM), 68.5%.

Consider `O=C(c1ccccc1)C(c1ccccc1)C1(O)C(=O)Nc2c(Cl)cc(Cl)cc21` (centres undefined), for which the growth inhibition in experiment [1] (setting [7]) was 13%; in experiment [1] (setting [8]), 13%; in experiment [1] (at 50.0 µM), 92.8% (active); in experiment [2] (setting [7]), -6%; in experiment [2] (setting [8]), -6%; in experiment [2] (at 50.0 µM) it was 93.3% (active). Also, the growth inhibition is -18% in experiment [3] (setting [7]); -18% in experiment [3] (setting [8]); 92% (active) in experiment [3] (at 50.0 µM); -6% in experiment [4] (setting [7]); -6% in experiment [4] (setting [8]); 87% (active) in experiment [4] (at 50.0 µM). For the same compound, the growth inhibition in experiment [5] (setting [7]) is -5%; in experiment [5] (setting [8]), -5%; in experiment [5] (at 50.0 µM), 93.2% (active); in experiment [6] (setting [7]) it was 0%; in experiment [6] (setting [8]) it was 0%; in experiment [6] (at 50.0 µM) it was 92.2% (active).

On to `c1ccc2c(c1)Cc1nc3ccccc3nc1-2`, for which the growth inhibition is -33% in experiment [1] (setting [7]); 93% (active) in experiment [1] (setting [8]); 98.3% (active) in experiment [1] (at 50.0 µM); -42% in experiment [2] (setting [7]); 93% (active) in experiment [2] (setting [8]); 98.2% (active) in experiment [2] (at 50.0 µM). In addition, the growth inhibition in experiment [3] (setting [7]) is -59%; in experiment [3] (setting [8]), 86% (active); in experiment [3] (at 50.0 µM), 90.6% (active); in experiment [4] (setting [7]), -56%; in experiment [4] (setting [8]) it was 88% (active); in experiment [4] (at 50.0 µM), 90% (active). Moreover, the growth inhibition in experiment [5] (setting [7]) was -65%; in experiment [5] (setting [8]), 90% (active); in experiment [5] (at 50.0 µM), 97.4% (active); in experiment [6] (setting [7]), -118%; in experiment [6] (setting [8]), 92% (active); in experiment [6] (at 50.0 µM) it was 97.8% (active).

For the compound `O=C(Nn1c(-c2ccccc2)nc2ccccc2c1=O)c1ccccc1O`, the growth inhibition in experiment [1] (setting [7]) was -4%; in experiment [1] (setting [8]) it was 49%; in experiment [1] (at 50.0 µM) it was 73.4% (active); in experiment [2] (setting [7]) it was -14%; in experiment [2] (setting [8]), 51%; in experiment [2] (at 50.0 µM) it was 64.2%. Besides, the growth inhibition is 3% in experiment [3] (setting [7]); 59% in experiment [3] (setting [8]); 79.5% (active) in experiment [3] (at 50.0 µM); 9% in experiment [4] (setting [7]); 59% in experiment [4] (setting [8]); 77.8% (active) in experiment [4] (at 50.0 µM). Also, the growth inhibition was -11% in experiment [5] (setting [7]); 80% (active) in experiment [5] (setting [8]); 78.2% (active) in experiment [5] (at 50.0 µM); -1% in experiment [6] (setting [7]); 79% (active) in experiment [6] (setting [8]); 69.8% in experiment [6] (at 50.0 µM).

Take `CCCCCCCC/C=C\CCCCCCCC(=O)NCCN(C)C`: the growth inhibition in experiment [1] (setting [7]) was -1%; in experiment [1] (setting [8]) it was 99% (active); in experiment [1] (at 50.0 µM), 99.3% (active); in experiment [2] (setting [7]), 5%; in experiment [2] (setting [8]) it was 100% (active); in experiment [2] (at 50.0 µM) it was 99.4% (active). The growth inhibition in experiment [3] (setting [7]) was 33%; in experiment [3] (setting [8]), 99% (active); in experiment [3] (at 50.0 µM), 99.5% (active); in experiment [4] (setting [7]) it was 2%; in experiment [4] (setting [8]), 99% (active); in experiment [4] (at 50.0 µM), 68.2%. In addition, the growth inhibition in experiment [5] (setting [7]) was 2%; in experiment [5] (setting [8]) it was 99% (active); in experiment [5] (at 50.0 µM) it was 97.2% (active); in experiment [6] (setting [7]) it was 22%; in experiment [6] (setting [8]), 99% (active); in experiment [6] (at 50.0 µM), 99.5% (active).

Consider `CCCCC(O)(c1ccccc1)C(O)(c1ccccc1)c1c(F)c(F)c(F)c(F)c1F` (centres undefined), for which the growth inhibition in experiment [1] (setting [7]) was 17%; in experiment [1] (setting [8]), 99% (active); in experiment [1] (at 50.0 µM) it was 81.1% (active); in experiment [2] (setting [7]), -3%; in experiment [2] (setting [8]) it was 99% (active); in experiment [2] (at 50.0 µM) it was 96.6% (active). In addition, the growth inhibition in experiment [3] (setting [7]) is -5%; in experiment [3] (setting [8]), 98% (active); in experiment [3] (at 50.0 µM), 99% (active); in experiment [4] (setting [7]), 1%; in experiment [4] (setting [8]), 98% (active); in experiment [4] (at 50.0 µM), 97.3% (active). The growth inhibition in experiment [5] (setting [7]) is -8%; in experiment [5] (setting [8]), 96% (active); in experiment [5] (at 50.0 µM), 98.6% (active); in experiment [6] (setting [7]), -4%; in experiment [6] (setting [8]), 99% (active); in experiment [6] (at 50.0 µM), 97.2% (active).

Turning to `Cc1cccc2c1CC1(C2)Cc2c(C)cccc2C1=O` (centres undefined), the growth inhibition is -3% in experiment [1] (setting [7]); 87% (active) in experiment [1] (setting [8]); 36.9% in experiment [1] (at 50.0 µM); -30% in experiment [2] (setting [7]); 78% (active) in experiment [2] (setting [8]); 42.1% in experiment [2] (at 50.0 µM). Further, the growth inhibition in experiment [3] (setting [7]) was -23%; in experiment [3] (setting [8]), 68%; in experiment [3] (at 50.0 µM), 57.6%; in experiment [4] (setting [7]), 26%; in experiment [4] (setting [8]), 20%; in experiment [4] (at 50.0 µM) it was 55.5%. Also, the growth inhibition in experiment [5] (setting [7]) is 21%; in experiment [5] (setting [8]), 92% (active); in experiment [5] (at 50.0 µM) it was 70% (active); in experiment [6] (setting [7]), -11%; in experiment [6] (setting [8]), 52%; in experiment [6] (at 50.0 µM), 50.4%.

On to `O=C1CC2Sc3ccccc3N=C2N1c1ccc(Cl)cc1Cl` (centres undefined), for which the growth inhibition in experiment [1] (setting [7]) was 36%; in experiment [1] (setting [8]), 96% (active); in experiment [1] (at 50.0 µM) it was 88.2% (active); in experiment [2] (setting [7]) it was 33%; in experiment [2] (setting [8]) it was 100% (active); in experiment [2] (at 50.0 µM) it was 93.2% (active). Also, the growth inhibition was 42% in experiment [3] (setting [7]); 100% (active) in experiment [3] (setting [8]); 88.8% (active) in experiment [3] (at 50.0 µM); 34% in experiment [4] (setting [7]); 73% (active) in experiment [4] (setting [8]); 65.2% in experiment [4] (at 50.0 µM). Besides, the growth inhibition in experiment [5] (setting [7]) is 39%; in experiment [5] (setting [8]) it was 99% (active); in experiment [5] (at 50.0 µM), 92% (active); in experiment [6] (setting [7]) it was 47%; in experiment [6] (setting [8]), 98% (active); in experiment [6] (at 50.0 µM), 89.6% (active).

Values taken from PubChem BioAssay (NCI).
